# MBNL1 CUG block = qHTS Assay for Inhibitors of MBNL1-poly(CUG) RNA binding; Muscleblind-like protein 1 (Homo sapiens), Q9NR56; actives 0.036% (n = 280,000); TR-FRET MBNL1-His/biotin-(CUG)12 binding, 665/545 ratio; Potency, µM (highest dose often 57.5 µM), for inactives: at the top dose activity change, negative = inhibition, usual class: inhibitors; active = well fitted inhibition curve with a large enough effect in the signal ratio, with a control signal flat, not every such curve was filed as active; inconclusive = small, poorly fitted or top-dose-only effect, or effect the other way, or a change in a side signal; inactive = no such curve, though single readings can be large or run the other way; the % refers to the signal ratio; also: potency is read from the fitted curve at half-maximal effect; % is scaled to controls: 0 for no effect and ±100 for the full control effect
# Target sequence (Q9NR56 whole entry, looked up): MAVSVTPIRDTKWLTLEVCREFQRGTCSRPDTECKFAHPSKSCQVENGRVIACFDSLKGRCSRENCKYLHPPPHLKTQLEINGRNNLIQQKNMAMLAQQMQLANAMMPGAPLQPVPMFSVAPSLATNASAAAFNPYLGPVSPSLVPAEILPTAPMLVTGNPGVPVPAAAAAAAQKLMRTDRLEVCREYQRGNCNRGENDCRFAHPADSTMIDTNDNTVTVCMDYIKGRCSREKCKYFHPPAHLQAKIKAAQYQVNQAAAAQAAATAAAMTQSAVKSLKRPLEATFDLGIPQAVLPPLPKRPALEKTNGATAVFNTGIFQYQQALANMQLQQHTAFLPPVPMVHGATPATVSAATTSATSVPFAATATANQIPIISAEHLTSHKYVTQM
#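 MBNL1-His + Biotin-(CUG)12, cpd titration 92 nM–58 uM; Tb anti-His Ab 0.055 ng/ul, SA-XL665 5 nM (final); 60 min RT; ratiometric 665/545 nm, Ex 340 nm; normalized to buffer and full-complex controls.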
# TCR act = Activators of T cell receptors: qHTS campaign. primary human leukocytes, anti-CD3, IL-2 HTRF, 48 h. Potency, µM (highest dose often 9.22 µM), for inactives: top-dose activation of IL-2 secretion, most hits filed as activators. 330,000 tested, under 10 active; also: % of control where 0% means no effect
#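 Primary human leukocytes receive a-CD3 beads and test compound and are incubated 48 hr. Secreted IL-2 is then assayed by HTRF, measuring 665nm acceptor emission after 320nm excitation of the europium donor.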
# AT treatment = qHTS Assay for Identifying a Potential Treatment of Ataxia-Telangiectasia | actives 0.19% (n = 320,000) | AID 485349, 2010 | F2112 A-T fibroblasts, KAP-1 phosphorylation AlphaLISA; neocarzinostatin DNA damage 30 min before lysis | Potency, µM (doses to about 57.5 µM), without a hit: at the top dose activation, actives largely listed as activators; also: potency is read from the fitted curve at half-maximal effect; % of control where 0% means no effect; nearly all actives have a fitted effect of over 45% in size
#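 ATM-like activity read as KAP-1 phosphorylation via AlphaLISA donor/acceptor antibody pairs after lysis and 6 hr at 25C. Cells were ATM-null patient fibroblasts (F2112, hTERT), dosed 60 min, then exposed to the DSB inducer NCS for 30 min.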
# Glioma ERSR ind = qHTS for Inducers of the Endoplasmic Reticulum Stress Response (ERSR) in Human Glioma: qHTS; U87-MG GRP78 promoter luciferase reporter, 16 h; Potency, µM, without a hit: at the highest dose activation, most hits filed as activators; actives 0.02% (n = 420,000); AID 602332, 2012; also: potency is read from the fitted curve at half-maximal effect; series mostly up to about 76 µM; % of control where 0% means no effect; nearly all actives have a fitted effect of over 35% in size
#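 ERSR induction read as luciferase luminescence (Bright-Glo, 10 min at room temperature) in stably transfected human U87-MG glioma cells exposed to compounds for 16 h, using GRP78 as sensor.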
# Mito fusion act = qHTS Assay for Small Molecule Inhibitors of Mitochondrial Division or Activators of Mitochondrial Fusion | Potency, µM (titrated, usually from 46.1 µM), for the others: at the highest dose growth rescue (activation), usual class: activators | S. cerevisiae fusion-defective mutant growth rescue, CellTiterGlo 48 h | AID 485298, 2010 | actives 0.23% (n = 320,000); also: potency is read from the fitted curve at half-maximal effect; % of control where 0% means no effect; nearly all actives have a fitted effect of over 45% in size
#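 S. cerevisiae fusion-defective temperature-sensitive mutants (e.g. fzo1-1, mgm1-5) grown 48 h at 37C in YPEG (ethanol/glycerol non-fermentable) medium with 23 nl compound per well; growth rescue read as CellTiterGlo luminescence.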
# ClpP mod = qHTS Assay for Activators of ClpP; ATP-dependent Clp protease proteolytic subunit (Bacillus subtilis (strain 168)), P80244; purified B. subtilis ClpP, FRET peptide cleavage, 20 min; AID 651965, 2013; actives 1.9% (n = 340,000); Potency, µM (series often up to 57.5 µM), without a hit: top-dose activity change, negative = active; active = well fitted falling curve with a large enough effect; inconclusive = small, poorly fitted or top-dose-only effect; inactive = no such curve, though single readings can be large or run the other way; also: potency is read from the fitted curve at half-maximal effect; the source files actives as falling curves though it sought activators and does not explain the sign; nearly all actives have a fitted effect of over 65% in size
# Target sequence (P80244 whole entry, looked up): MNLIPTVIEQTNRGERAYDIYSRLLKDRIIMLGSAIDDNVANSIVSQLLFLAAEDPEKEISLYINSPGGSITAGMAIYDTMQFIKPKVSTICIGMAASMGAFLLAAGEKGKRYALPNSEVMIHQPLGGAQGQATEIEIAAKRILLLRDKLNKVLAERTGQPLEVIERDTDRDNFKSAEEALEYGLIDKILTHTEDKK
#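 ClpP 10 microg/mL final, pH 8 Tris/KCl buffer with BSA, glycerol, Tween-20; compound pinned in; FRET-FV substrate; RT 20 min; Ex320/Em430; ΔFRET vs ADEP 5.8 microM, DMSO, no enzyme.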
# The depositor's hits bear a star; u = inconclusive; x = not tested or not shown; ! = not active in a repeat; [ ] = another dose, or the depositor's remark. Hits are enriched below; roughly 1.8% of the tested compounds scored in any of these assays. Unless noted, calls follow the shape of the dose curve; as a rule, active = well fitted curve in the direction sought with a large enough effect; inconclusive = small, poorly fitted or top-dose-only effect, or another doubt; inactive = no such curve, though single readings can be large; an effect the other way counts as inactive or inconclusive.
SMILES,MBNL1 CUG block,TCR act,AT treatment,Glioma ERSR ind,Mito fusion act,ClpP mod
CCCn1c(=NC(=O)c2cc3ccccc3o2)c(C(=O)OCC)cc2c(=O)n3ccccc3nc21,x,x,x,-0.1%,x,-5.1%
O=C1NC(c2ccccc2Cl)Nc2ccccc21 (configuration not stated),4.9%,7.2%,3.0%,-5.0%,-2.0%,25.1µM*
CC1=NN(C(C#N)c2ccc([N+](=O)[O-])cc2)C(C)(C)C1 (configuration not stated),u,-3.4%,3.55µM*,3.4%,-3.8%,x
Cc1cnc(CNc2nc(-c3ccc(C(=O)N(C)C)cc3)nc3ccccc23)cn1,x,x,x,1.6%,x,x
CC(=O)N/C(=C/c1ccccc1)c1sc2ccccc2[n+]1CCCCI,x,x,x,0.1%,x,1.2%
COc1cc(-c2cc(C)c3cccc(OC)c3n2)cc2c1OCCN(C(=O)CCn1ccc(C)n1)C2,x,x,x,-3.0%,x,x
Cc1ccc(CN2CCNC(=O)C2CC(=O)NCc2cc(C)n(C)n2)cc1 (configuration not stated),14.7%,-4.2%,5.2%,-4.1%,1.0%,31.6µM*
CC(C)CN1CC(Br)C(=O)NC1=O (configuration not stated),x,0.3%,x,-3.3%,x,x
COc1cc2cc(CN(CCN3CCCC3)C(=O)Nc3ccc(F)cc3)c(=O)[nH]c2cc1OC,3.2%,3.9%,1.5%,0.9%,-1.0%,14.1µM*
O=c1c(-c2ccc(O)cc2)coc2cc(O[C@@H]3O[C@H](CO)[C@@H](O)[C@H](O)[C@H]3O)cc(O)c12,x,x,x,6.2%,x,x
COc1ccccc1C1=NC(c2ccccc2)CN1c1ccccc1 (configuration not stated),12.5%,-4.1%,28.2µM*,-3.7%,-10.9%,x
COc1ccc(-c2ccc(CCC(=O)O)n2NC(N)=O)cc1,-15.6%,-4.8%,6.7%,-0.8%,-1.4%,3.3%
NC(=O)c1sc2nc(N3CCOCC3)c3c(c2c1N)CCCC3,u,-1.3%,x,-5.1%,5.5%,15.8µM*
CCOC(=O)Cc1c(C)c2ccc(N(CC)CC)cc2oc1=O,u,3.7%,25.1µM*,4.5%,7.7%,22.4µM*
CCOC(=O)c1cc2c(=O)n3ccccc3nc2n(CC2CCCO2)c1=NC(=O)c1ccccc1C (configuration not stated),x,x,x,-0.6%,x,4.2%
CC(=O)OCC(=O)C1CCC2C3CC=C4CC(O)CCC4(C)C3CCC12C (configuration not stated),x,-2.9%,-9.9%,-3.5%,3.16µM*,-0.1%
O=C1NC(c2cccc3ccccc23)Nc2ccccc21 (configuration not stated),x,0.6%,x,1.5%,x,u
COC(=O)c1ccc(C(=O)N2CCc3c(C(=O)NC(C)c4ccco4)c(OC)cc(=O)n3CC2)cc1 (configuration not stated),x,x,x,-1.4%,x,x
Cc1cc2nc(-c3ccc(SCC(=O)N4CCOCC4)nc3)[nH]c2cc1C,26.4%,x,-7.2%,0.6%,-2.6%,3.16µM*
COc1ccc(CCC(=O)NCCc2csc(-c3ccc(F)cc3)n2)cc1,x,x,x,0.3%,x,-3.8%
O=C(CCc1nc2ccccc2s1)N1CCOc2ccc(CN3CCc4sccc4C3)cc2C1,x,x,x,1.9%,x,x
COc1ccc(CCNC(=O)C2CCC(=O)N(CC3CCCCC3)C2)cc1 (configuration not stated),-8.4%,2.8%,0.7%,2.3%,-1.6%,31.6µM*
O=c1c2ccccc2nc(-c2ccc(Cl)cc2)n1CCCOc1ccccc1F,x,x,x,-2.5%,x,0.4%
Cc1cccc(S(=O)(=O)c2c(N)n(/N=C/c3ccco3)c3nc4ccccc4nc23)c1,59.4%,-3.5%,-1.6%,-4.5%,4.8%,3.55µM*
CCc1nc(N)c(C#N)c(-c2ccc(F)cc2)c1C,6.0%,-1.5%,x,-3.7%,0.6%,28.2µM*
SMILES,MBNL1 CUG block,TCR act,AT treatment,Glioma ERSR ind,Mito fusion act,ClpP mod
COc1cc(-c2nnc(-c3ccc(N4CCOCC4)cc3)o2)cc(OC)c1OC,1.8%,2.1%,0.8%,-4.1%,0.3%,25.1µM*
Cc1cc(S(=O)(=O)Nc2ccc3ccccc3c2)c(C)s1,4.6%,4.3%,7.8%,-1.0%,17.8µM*,-2.4%
CCOC(=O)c1c(-c2ccccc2)csc1NC(=O)/C(C#N)=C/c1ccc(OC)c(OC)c1,x,0.8%[46.1 µM],-1.9%,-5.0%,-4.6%,0.6%
COc1cc2c(cc1NC(=S)Nc1cccc3ccccc13)oc1ccccc12,142.2%,-3.4%,-4.4%,1.4%,1.5%,10µM*
CC(C)CN1CC(C)C(=O)NC1=S (configuration not stated),x,0.6%,x,-1.7%,x,28.2µM*
C(=C1c2ccccc2Oc2ccccc21)c1ccccc1,x,x,x,-0.9%,x,-8.5%
COc1ccccc1C1CC(c2cccs2)=NN1C(=O)CCC(=O)O (configuration not stated),u,-3.6%,0.3%,-1.9%,-0.9%,x
CCCCNC(=O)C1CCN(c2nc(C)cc(C)n2)CC1,3.6%,-12.2%,0.4%,-2.7%,-22.5%,4.0%
CCCC1C(C(=O)OCC)=C(C)NC(C)=C1C(=O)OCC,2.5%,-3.9%,x,-5.9%,u,20µM*
O=C1c2cc(O)cc(O)c2OC[C@@H]1c1ccc(O)c(O)c1,x,x,x,12.1%,x,x
COc1cc2cc(C(=O)O)[nH]c2c(OC)c1OC,-4.4%,-5.0%,x,-2.6%,-19.7%,28.2µM*
CCOc1ccc2nc(NC3=NC(C)(C)C=C(C)N3)nc(C)c2c1,8.6%,x,0.3%,-3.9%,3.0%,-4.1%
CC(Nc1nc(N2CCCCC2)nc2ccccc12)c1ccccc1 (configuration not stated),-8.8%,-13.3%,x,-4.1%,6.2%,28.2µM*
COc1ccc(CNC(=O)CSc2cccc3cccnc23)cc1,94.2%,-4.2%,-3.4%,0.0%,-1.2%,x
COc1ccc(C(=O)Nc2ccc3nc(SCc4ccc(C)cc4)sc3c2)cc1,x,x,x,0.6%,x,25.1µM*

# Compound activity deposited in PubChem BioAssay by National Center for Advancing Translational Sciences (NCATS).
